From the supplement of paper PMC11417369
Whole data set: some 25,000 sequences, median “ln(normalized median fluorescence intensity)” near 6.7, cut for the highest 2% near 10. Only a selection was taken, and the highest values are over-represented in it overall.

tested on: PfHDP1 homeodomain (GST-tagged); test: gcPBM binding intensity (ln(normalized median fluorescence intensity)); higher = stronger DNA binding
Outline: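 The highest Masliner-normalised natural-log median intensity across replicate spots of either probe orientation is reported as binding intensity. GST-tagged P. falciparum DNA-binding domains expressed in E. coli were applied for 1 h to an Agilent 4 × 180k array of primer-extended double-stranded 36-bp intergenic genomic probes plus negative controls, and bound protein was detected with Alexa488 anti-GST antibody and scanned at 488 nm.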

Sequence | gcPBM binding intensity (ln)
TAAAACTTATACAAATGTACAAATATATATATATAT [XGTACX_site4661] | 9.19
AATCAAAGTAATTTAACACACAATTTTAATACTGTT [CACACA_site7169] | 6.23
TTCCAAAAAATTATTACACACATATGGGCACATATA [CACACA_site679] | 6.54
TGTATAAAAGTTTATACACACATTTGATATATTTCA [CACACA_site6606] | 6.58
ATTTCTACTAAAAATACACACGATGATACAACGAAG [CACACA_site1755] | 6.85
ATAACATTCTATGTTGCACACAAAGAGAAAAATTTA [CACACA_site9322] | 9.12
TGAACTCATAGGAAAACACACATATGGGTAATATAT [CACACA_site187] | 6.78
TATATATATTTTTGTGTGCACTATAATATGAAAATA | 10.3
ATATTTAAATTTTGCACACGCATATGAAATTAGGAC [CACACA_site1035] | 10.5
TTGCAATAATGTTGCACACTAAATAGTCATATATAA [CACACA_site263] | 9.77
TATATTTTATATATGGTGCAACTTTTATTTAAATAA | 10.7
ATAACAAAAATCCTTGTGCACTATTTTAATAGAGTC | 10.5
CTACTTAATATTTGTACACACATATTTAACCTACTA [CACACA_site5725] | 7.02
GTACATAATTATTATGCACACATATTTTTATGTATT [CACACA_site8132] | 10.5
TTTGTGTTGTATTTTTGTACATAAAATAAACTTAAA [XGTACX_site4637] | 6.65
ATGCATATGTTTATTGCACACACCAAAAAGAAAACA [CACACA_site403] | 9.25
ATGTTCATTATATGCACACATATATATAAATGTAAT [CACACA_site2908] | 10.2
TAAGAATAATGACATAGTACAATTTAATAGATCTAA [XGTACX_site3670] | 6.01
GGTGCACCCATATACACACACAAATACAATGATAAA [CACACA_site1132] | 10.2
TCCATATGCAAACTGGTGCACAAGTAGCTTTTATAT | 10.8
TTCCAAAAAGTTATTACACACATATGTGCACATATA [CACACA_site6465] | 11.2
TGTATTAAAAATTTGGTGCAACTTTTACATAATAAT | 10.8
TAATACTTTTAATCTACACACGCTGAGACATGCTTT [CACACA_site1484] | 6.14
TTTTTTTCTTCTTTTCTCTTAAAAATATTGAATATT [CACACA_negctrl_site1762] | 6.28
TATATATATATATGTGCACACCAATTGTATGTAATA [CACACA_site3888] | 10.5
TTTATATATATTTATACACACAAACATAATACTACT [CACACA_site5161] | 6.86
TATCATATATAAAGAGGTACGTAAGAATAGAAAATT [XGTACX_site798] | 7.27
TATGAAAAAATATATACACACATAATAAAGGTATAT [CACACA_site3737] | 6.42
TTTTTGTTATTATGTGTGCACATATATATATATATA | 10.4
